From PubChem BioAssay AID651638 (Johns Hopkins Ion Channel Center, 2012)
Screen size: about 2,400 compounds; about 2,400 (100%) were called active.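 The calls were made as follows: active = ratio percent of control, averaged over triplicates, above buffer control mean plus 5 SD (cut at about 64% in these data); inactive = the rest.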 So high a share suggests a set chosen from earlier hits. Not all results are given here.

The compounds below were run against Potassium channel subfamily K member 3 (Homo sapiens) (UniProt O14649) (assay: TASK1 potassium channel blockade, triplicate retest – CHO cells, FluxOR thallium flux, confirmation (AID 651638;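 also: ratio is the fluorescence rise from min to max over baseline after thallium stimulus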)). Conditions: CHO-KCNK3 thallium flux, FluxOR fluorescence; at 10 µM; stronger effect = higher value; 0% buffer, 100% carvedilol maximal block.
Sequence of Potassium channel subfamily K member 3 (Homo sapiens) (O14649 whole entry, looked up): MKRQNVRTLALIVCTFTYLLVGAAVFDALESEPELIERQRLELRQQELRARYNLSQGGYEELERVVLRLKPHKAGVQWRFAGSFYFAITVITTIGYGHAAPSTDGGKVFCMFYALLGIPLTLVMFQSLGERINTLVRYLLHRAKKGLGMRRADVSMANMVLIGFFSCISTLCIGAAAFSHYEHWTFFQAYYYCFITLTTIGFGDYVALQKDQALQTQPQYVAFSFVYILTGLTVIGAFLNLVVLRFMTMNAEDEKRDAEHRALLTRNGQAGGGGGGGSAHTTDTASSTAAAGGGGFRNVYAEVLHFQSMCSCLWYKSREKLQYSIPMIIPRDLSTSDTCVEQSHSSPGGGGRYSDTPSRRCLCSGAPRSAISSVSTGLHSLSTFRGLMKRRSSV

Ratio percent of control, active:
CCC(C)(C)n1nnnc1C(c1cccs1)N1CCN(c2nc3ccccc3s2)CC1 (stereo not given) 112%
COc1ccc(CCNC(=O)c2ccccc2OCc2ccccc2)cc1 101%
CC(C)CCNC(=O)C(C)N(C(=O)Cn1nnc(-c2ccc(F)cc2)n1)C1CCCC1 (stereo not given) 74%
Cc1cccc(-c2nc3ccc(C(=O)NCCN4CCN(C)CC4)cc3nc2-c2cccc(C)c2)c1 106%
Cc1ccc(S(=O)(=O)NCc2cn3ccsc3n2)c(C)c1 64%
CC(NCc1cccs1)C(=O)Nc1cc(Cl)cc(Cl)c1 (stereo not given) 96.3%
O=C(Nc1ccccc1)O/N=C1\CCCCC1c1ccc([N+](=O)[O-])cc1[N+](=O)[O-] (stereo not given) 118%
CC(=O)N1CCCc2cc(S(=O)(=O)N3CCCC(C(=O)N4CCN(c5cccc(Cl)c5)CC4)C3)ccc21 (stereo not given) 119%
O=C(Nc1cccc(Cl)c1)Nc1ccccc1NS(=O)(=O)c1cccs1 138%
Cc1ccc(NC(=O)c2cc([N+](=O)[O-])ccc2Cl)c(O)c1 119%
O=C(CNCCC1=CCCCC1)Nc1ccccc1N1CCCCCC1 113%
O=C(Nn1c(SCc2ccc([N+](=O)[O-])cc2)nc2ccccc2c1=O)c1ccc(F)cc1 139%
FC(F)(F)c1cccc(NC(=S)Nc2cccc(Cl)c2)c1 127%
COC(=O)C1=C(C)N(C(C)c2ccccc2)C(=O)/C1=C\c1ccco1 (stereo not given) 105%
CC(=O)N(C1=C(Cl)C(=O)c2ccccc2C1=O)c1ccc(C(=O)O)cc1 136%
CC(C)c1cc(C(=O)N/N=C/c2ccoc2)c(O)c(C(C)C)c1 123%
O=C(Nc1cccc(S(=O)(=O)Nc2ccc(Cl)cc2)c1)c1ccc2c(c1)OCCO2 105%
Clc1cccc(-c2nc(NCC3CCCO3)c3ccccc3n2)c1 (stereo not given) 130%
CCOc1ccccc1Oc1cn[nH]c1-c1ccc(OC)cc1O 114%
COc1cc(/C=C(\C#N)c2nc3ccccc3[nH]2)ccc1O 125%
Cc1ccc(NC(=S)N2CCCC(c3ccccc3)=N2)cc1 97.7%
CCc1cc(C(c2ccccc2OC)N2CCOCC2)c(NC(=O)c2ccccc2)s1 (stereo not given) 102%
Cc1cccc2c1-c1sc(C(=O)NCCCN3CCc4ccccc4C3)cc1CO2 90.3%
COCCNc1cc(-c2ccccc2)nc2cc(-c3cccc(F)c3)nn12 130%
COc1ccccc1N1CCN(/N=C\C(Br)=C\c2ccccc2)CC1 89.7%
COc1ccc([N+](=O)[O-])cc1-c1nc2ccccc2nc1-c1ccccc1 127%
Cc1cc(OCCCCOc2ccc(C#N)cc2)ccc1[N+](=O)[O-] 119%
S=C(Nc1cccc(Br)c1)N1CCn2cccc2C1c1cccnc1 (stereo not given) 79.7%
COc1ccc(S(=O)(=O)NCCCCOc2ccc(Cl)cc2)cc1 123%
O=C(Nc1ccccc1N1CCCC1)c1ccc2ccccc2c1 134%
CCc1nc(SCC(=O)NNC(=O)c2ccc(C)cc2)c2ccccc2n1 78%
N#Cc1ccc(S(=O)(=O)NCC(=O)OCC(=O)NCCc2ccccc2)cc1 63%
CCc1ccc2nc3sc(C(=O)Nc4nnc(CC)s4)c(N)c3cc2c1 116%
CSc1cccc(NC(=S)N(C(C)C)C(C)c2ccccn2)c1 (stereo not given) 98.3%
CN1CCc2ccccc2C1Cc1ccccc1NC(=O)c1sc2ccccc2c1Cl (stereo not given) 114%
Cc1cc(C)c(C#N)c(SCc2ccc3c(c2)OCO3)n1 137%
COc1ccc2c(c1)C(c1cccs1)=NNC(c1cccnc1)=N2 73.3%
CSc1nccc(NC(=O)c2ccc(C(C)(C)C)cc2)n1 116%
Cc1nc2ccccc2cc1OCc1ccc(F)cc1 134%
N#Cc1nc(Cc2cccc3ccccc23)oc1NCc1ccc2c(c1)OCO2 96%
COc1cccc(COc2ccc(N(C)S(=O)(=O)c3ccccc3)cc2)c1 132%
O=C(NCCc1c[nH]c2ccccc12)c1cccc(Br)c1 118%
Cc1cccc(C(=O)Nc2ccccc2N2CCN(c3ccc(F)cc3)CC2)c1 119%
c1ccc(C(c2ccccc2)N2CCN(Cc3nnnn3C3CCCCC3)CC2)cc1 118%
Cc1nc(N2CCN(c3ccccn3)CC2)c2c(C)c(C(=O)Nc3ccc(F)cc3)sc2n1 125%
COc1ccc(C(C)=O)cc1COc1ccc(Cl)c(C)c1 117%
COc1cc(C(=O)Nc2oc(-c3ccccc3)c(-c3ccccc3)c2C#N)cc(OC)c1OC 119%
COc1ccc(CN(C)C(=O)c2cc(-c3ccc(C)cc3C)nc3ccccc23)c(OC)c1OC 129%
CCn1ncc(Br)c1C(=O)Nc1cc(C)ccc1F 87.3%
CC(=O)c1ccccc1OCc1ccc(C(=O)c2ccccc2)cc1 121%
Cc1nc(N2CCN(c3ccccn3)CC2)c2c(C)c(C(=O)Nc3ccc(F)c(Cl)c3)sc2n1 129%
CC(Sc1nc2ccccc2c(=O)n1Cc1ccco1)C(=O)c1ccccc1 (stereo not given) 97%
O=C(NCCc1ccccc1)c1ccc2c(c1)N(Cc1ccccc1)CCS2 108%
COc1cccc(CNc2nc(C(F)(F)F)nc3ccccc23)c1 125%
C=CCSc1nnc(N2C(=O)C(O)=C(C(=O)c3ccco3)C2c2ccc(F)cc2)s1 (stereo not given) 92%
Cc1cccc(N(Cc2ccccc2)C(=O)c2ccccc2F)c1 88.3%
COc1cccc(CN(C)CC(O)COC(c2ccccc2)c2ccccc2C)c1 (stereo not given) 110%
Cc1cccc2cc(CN(Cc3nnnn3Cc3ccccc3)C3CCCC3)c(=O)[nH]c12 115%
O=C(Cn1cc(C(=O)c2cccs2)c2ccccc21)NCc1cccs1 116%
O=C(CSc1nc(Nc2ccccc2)nc(N2CCOCC2)n1)Nc1cc(Cl)ccc1O 127%
CCN(CC)CCN(C(=O)c1cc(Cl)sc1Cl)c1nc2cc3c(cc2s1)OCO3 121%
COc1ccc(-c2nc(CCNC(=O)c3ccc(Br)o3)cs2)cc1 84.7%
Oc1ccc(/C=N/Nc2nc(-c3ccccc3F)nc3ccccc23)c(O)c1 93.3%
Cc1ccc(NC(=O)COC(=O)CNC(=O)c2ccc(Cl)cc2Cl)cc1S(=O)(=O)N1CCOCC1 89%
CC(C)c1ccccc1OCC(O)CN(CC(O)COc1cccc2ccccc12)C(C)C (stereo not given) 119%
CSc1nnc2c(n1)OC(c1ccsc1)N(C(C)=O)c1ccccc1-2 (stereo not given) 106%
O=C1c2ccccc2C2=Nc3ccccc3SC(c3ccccc3F)C12 (stereo not given) 128%
[O-][n+]1ccc(OCc2ccccc2)cc1 73%
CCCOc1ccc2c3c(c(=O)oc2c1OCCC)CCC3 111%
C=CCSc1nsc(NC(=O)Nc2cccc(C(C)=O)c2)n1 109%
C=CCN(C(=O)c1cc(C)cc(C)c1)C1(C(=O)Nc2ccccc2)CCN(C(C)C)CC1 93%
CCCc1cc(C(=O)N2CCCC(CO)(CCCc3ccccc3)C2)n(C)n1 (stereo not given) 103%
Cc1cccc(C)c1N1CCN(S(=O)(=O)N2CCCCC2)CC1 122%
Cc1c(C(=O)N2CCCc3ccccc32)sc2nc(-c3ccccc3)cn12 102%
COc1cccc(NC(=S)N(CCc2c(C)[nH]c3ccccc23)Cc2ccco2)c1 113%
CCCCCCCCCCCCN1C(=O)CSC1c1cccnc1 (stereo not given) 125%
COc1ccc(C2Nc3ccccc3C(=O)N2Cc2ccccc2)cc1Cn1nnc2ccccc21 (stereo not given) 110%
COC(=O)c1ccc(COC(=O)C2CCN(S(=O)(=O)c3c(Cl)cccc3Cl)CC2)o1 85.3%
Cc1cccc(NC(=O)c2sc3nc4c(c(-c5ccco5)c3c2N)CCC4)c1 115%
COC(=O)c1cc(NC2c3ccccc3C(=O)N2c2ccc(Cl)cn2)cc(C(=O)OC)c1 (stereo not given) 115%
CCCCCCCCCCOC(=O)Cn1c(COc2cccc(OC)c2)[n+](C)c2ccccc21 119%
O=C(Oc1ccc(Br)cc1C(=S)N1CCOCC1)c1cccc([N+](=O)[O-])c1 103%
c1ccc2c(NC3C4CC5CC(C4)CC3C5)nc(N3CCOCC3)nc2c1 (stereo not given) 122%
O=C(N/N=C/c1cccc(OCc2ccccc2)c1)c1ccc(Br)o1 116%
C=CCc1cc(S(=O)(=O)c2ccc(O)c(CC=C)c2)ccc1O 106%
Cc1cc(C)c(S(=O)(=O)c2ccccc2)c(OC(=O)c2c(F)cccc2Cl)n1 78%
CC(Oc1cccc(NC(=O)c2cccs2)c1)C(=O)c1ccccc1 (stereo not given) 103%
COc1ccc(CC(=O)Nc2nc(-c3ccc(F)c(F)c3)cs2)cc1OC 134%
Cc1nonc1C1CCCN1C(=O)c1cc(COc2cccc(C(F)(F)F)c2)on1 (stereo not given) 87.3%
Cc1cc(NC(=O)Nc2ccc(Cl)cc2)n(-c2ccccc2)n1 100%
CC(C(=O)NCC1CCCCC1)N(C)Cc1cccc(Cl)c1 (stereo not given) 114%
CSCc1cc(N(C)C)nc(SCc2ccc(Cl)cc2Cl)n1 115%
CS/C(=C\C(=O)c1ccco1)Nc1ccccc1Cl 95%
O=C(CC1NCCc2ccccc21)Nc1cccc(Cl)c1 (stereo not given) 115%
FC(F)(F)c1cccc(-c2cc3ccccc3nc2N2CCCC2)c1 101%
COc1ccc(Cl)cc1NC(=O)C(C)N1CCc2ccccc21 (stereo not given) 96.3%
COc1cccc(/C=N/Nc2cc(C)nc(-c3ccccc3O)n2)c1O 134%
C=CCN(N=Nc1cccc([N+](=O)[O-])c1)c1cccc([N+](=O)[O-])c1 109%
O=C(N/N=C/c1sc(N2CCCCC2)nc1-c1cccs1)c1cccnc1 123%
COc1ccccc1C(c1nnnn1C(C)(C)C)N1CCN(Cc2ccccc2)CC1 (stereo not given) 109%
CCCC(=O)Nc1ccc(Cl)c(NC(=O)c2ccc(Br)o2)c1 92.7%
COc1ccccc1NC(=O)CSc1nc2sc(C)c(C)c2c(=O)n1Cc1ccco1 108%
CC(=O)Nc1cccc(OCC(=O)/C=C2\N(C)c3ccccc3C2(C)C)c1 124%
FC(F)(F)c1cc(-c2ccco2)nc(NCc2ccc(Cl)cc2)n1 126%
Cc1nc(N2CCOCC2)c2c(C)c(C(=O)Nc3ccc(C(F)(F)F)cc3)sc2n1 136%
N/C(Cc1ccc([N+](=O)[O-])cc1)=N\OC(=O)COc1ccc2ccccc2c1 112%
COc1cccc(C(=O)NCCSc2ccc(Br)cc2)c1 92.3%
CCCCC(=O)Nc1ccccc1N1CCN(c2ccc(F)cc2)CC1 102%
O=C(c1cc(-c2ccc(O)cc2)on1)N1CCCc2ccccc21 76.7%
CCOc1ccc(C2c3[nH]c4ccccc4c3CCN2Cc2cccn2-c2ncccn2)cc1 (stereo not given) 117%
N#Cc1cccc(NC(=O)COC(=O)c2ccccc2C(=O)c2ccc(Cl)c([N+](=O)[O-])c2)c1 135%
COc1cc(Cl)c(S(=O)(=O)N2CCN(Cc3ccc4c(c3)OCO4)CC2)cc1Cl 107%
COc1ccc(Nc2ncnc3sc(-c4ccccc4)cc23)c(OC)c1 112%
CC[n+]1cc(C)ccc1/C=C/c1ccc(N(C)C)cc1 143%
CN(CCC(=O)Nc1cc(S(=O)(=O)N(C)C)ccc1Cl)CC(=O)Nc1ccc(F)cc1 118%
